Data from the supplement of paper PMC12067926.

Columns and labels:
Test in all cases: relative growth (AUC of 72 h growth curve relative to DMSO control, dAUC) (ratio); higher = more growth (less inhibition), active = hit call of the paper
Settings in all cases: 20 µM;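 active = growth AUC significantly below the DMSO wells by Dunnett test; inactive = the rest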
[1] = test system: Aeromonas 1 (Aeromonas sp. AE235)
Summary of the method: (§1)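 Isolates from Icelandic stream sediments and Silwood Park soil, along with whole sediment communities, were grown in Luria–Bertani medium to carrying capacity and diluted 1:100 into 96-well plates with each chemical at 20 µM (1% DMSO). A600 was measured hourly for 72 h, and values were averaged over three biological replicates. Relative growth (dAUC) is the spline-integrated growth-curve area over the mean of the DMSO controls.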

[2] = test system: Aeromonas 2 (Aeromonas sobria)
Summary of the method: as §1

[3] = test system: Aeromonas 3 (Aeromonas popoffii)
Summary of the method: as §1

[4] = test system: Argrobacterium 1 (Agrobacterium sp.)
Summary of the method: as §1

[5] = test system: Arthrobacter 1 (Arthrobacter humicola)
Summary of the method: as §1

[6] = test system: Arthrobacter 2 (Arthrobacter humicola)
Summary of the method: as §1

[7] = test system: Arthrobacter 3 (Arthrobacter sp.)
Summary of the method: as §1

Community 10 = test system: Community 10
Summary of the method: as §1

Community 4 = test system: Community 4
Summary of the method: as §1

Community 6 = test system: Community 6
Summary of the method: as §1

Community 7 = test system: Community 7
Summary of the method: as §1

Community 8 = test system: Community 8
Summary of the method: as §1

Community 9 = test system: Community 9
Summary of the method: as §1

[8] = test system: Flavobacterium 1 (Flavobacterium glaciei)
Summary of the method: as §1

[9] = test system: Flavobacterium 2 (Flavobacterium succinicans)
Summary of the method: as §1

[10] = test system: Hymenobacter 1 (Hymenobacter glaciei)
Summary of the method: as §1

[11] = test system: Microbacterium 1 (Microbacterium arborescens)
Summary of the method: as §1

[12] = test system: Neobacillus 1 (Neobacillus soli)
Summary of the method: as §1

[13] = test system: Oryzobacter 1 (Oryzobacter terrae)
Summary of the method: as §1

[14] = test system: Paenibacillus 1 (Paenibacillus castaneae)
Summary of the method: as §1

| SMILES | relative growth [1] | relative growth [2] | relative growth [3] | relative growth [4] | relative growth [5] | relative growth [6] | relative growth [7] | relative growth (Community 10) | relative growth (Community 4) | relative growth (Community 6) | relative growth (Community 7) | relative growth (Community 8) | relative growth (Community 9) | relative growth [8] | relative growth [9] | relative growth [10] | relative growth [11] | relative growth [12] | relative growth [13] | relative growth [14] |
| --- | --- | --- | --- | --- | --- | --- | --- | --- | --- | --- | --- | --- | --- | --- | --- | --- | --- | --- | --- | --- |
| CC1(C)[C@H](C(=O)O[C@H](C#N)c2cccc(Oc3ccccc3)c2)[C@@H]1C=C(Br)Br | 1.05 (inactive) | 1.04 (inactive) | 1.09 (inactive) | 1.09 (inactive) | 1.16 (inactive) | 0.949 (inactive) | 0.946 (inactive) | 0.964 (inactive) | 1.01 (inactive) | 1.06 (inactive) | 1.07 (inactive) | 1.06 (inactive) | 1.05 (inactive) | 1.08 (inactive) | 1.02 (inactive) | 1.06 (inactive) | 1.03 (inactive) | 1.1 (inactive) | 1.08 (inactive) | 0.958 (inactive) |
| C[C@@H]1[C@@H](c2ccc(Cl)cc2)SC(=O)N1C(=O)NC1CCCCC1 | 1.02 (inactive) | 1.02 (inactive) | 1.01 (inactive) | 1.04 (inactive) | 0.906 (inactive) | 0.925 (inactive) | 1.02 (inactive) | 1.03 (inactive) | 0.946 (inactive) | 1.02 (inactive) | 1.05 (inactive) | 1.05 (inactive) | 1.05 (inactive) | 0.937 (inactive) | 1.02 (inactive) | 1.12 (inactive) | 1.04 (inactive) | 1.06 (inactive) | 0.912 (inactive) | 1.02 (inactive) |
| CCCCc1c(C)nc(NCC)nc1OS(=O)(=O)N(C)C | 0.942 (inactive) | 0.942 (inactive) | 1.04 (inactive) | 1.03 (inactive) | 0.911 (inactive) | 0.863 (inactive) | 0.926 (inactive) | 0.816 (inactive) | 0.948 (inactive) | 0.944 (inactive) | 1.04 (inactive) | 1.05 (inactive) | 0.969 (inactive) | 0.978 (inactive) | 0.904 (inactive) | 1.06 (inactive) | 1.02 (inactive) | 0.963 (inactive) | 1.09 (inactive) | 0.906 (inactive) |
| O=C(NCCc1ncc(C(F)(F)F)cc1Cl)c1ccccc1C(F)(F)F | 0.997 (inactive) | 0.977 (inactive) | 0.973 (inactive) | 1.13 (inactive) | 0.873 (inactive) | 0.931 (inactive) | 1.01 (inactive) | 0.806 (inactive) | 0.994 (inactive) | 0.939 (inactive) | 0.935 (inactive) | 0.961 (inactive) | 1.05 (inactive) | 0.987 (inactive) | 0.962 (inactive) | 0.995 (inactive) | 1.02 (inactive) | 0.981 (inactive) | 1.11 (inactive) | 0.935 (inactive) |
| CCc1nn(C)c(C(=O)NCc2ccc(Oc3ccc(C)cc3)cc2)c1Cl | 1.03 (inactive) | 1.06 (inactive) | 1.05 (inactive) | 1.02 (inactive) | 1.04 (inactive) | 0.892 (inactive) | 1.02 (inactive) | 0.804 (inactive) | 0.865 (inactive) | 0.897 (inactive) | 1.02 (inactive) | 1.03 (inactive) | 0.885 (inactive) | 1 (inactive) | 1.04 (inactive) | 0.992 (inactive) | 1.02 (inactive) | 1.05 (inactive) | 0.988 (inactive) | 1 (inactive) |
| CC(COc1ccc(Oc2ccccc2)cc1)Oc1ccccn1 (configuration not stated) | 1.04 (inactive) | 0.997 (inactive) | 1.08 (inactive) | 1.09 (inactive) | 1.11 (inactive) | 0.937 (inactive) | 0.925 (inactive) | 1.01 (inactive) | 1.08 (inactive) | 1.07 (inactive) | 1.05 (inactive) | 1.06 (inactive) | 1.04 (inactive) | 0.975 (inactive) | 1.02 (inactive) | 1.07 (inactive) | 1.05 (inactive) | 1.09 (inactive) | 1.11 (inactive) | 1.05 (inactive) |
| CCc1cc(C)cc(CC)c1-c1c(OC(=O)C(C)(C)C)n2n(c1=O)CCOCC2 | 0.987 (inactive) | 0.978 (inactive) | 1.02 (inactive) | 0.957 (inactive) | 1.01 (inactive) | 0.873 (inactive) | 0.917 (inactive) | 0.925 (inactive) | 0.852 (inactive) | 0.906 (inactive) | 1.05 (inactive) | 0.968 (inactive) | 0.884 (inactive) | 1.02 (inactive) | 0.943 (inactive) | 0.947 (inactive) | 1.03 (inactive) | 0.861 (inactive) | 1.01 (inactive) | 0.956 (inactive) |
| COP(N)(=O)SC (configuration not stated) | 0.996 (inactive) | 1 (inactive) | 0.972 (inactive) | 1.14 (inactive) | 0.92 (inactive) | 0.0085 (active) | 0.137 (active) | – | 0.808 (inactive) | 0.626 (active) | 1.34 (inactive) | 0.924 (inactive) | 0.575 (active) | 0.117 (active) | 0.952 (inactive) | 1.01 (inactive) | 0.992 (inactive) | 0.856 (inactive) | 1.03 (inactive) | 0.194 (active) |
| CC(C)N1C(=O)c2ccccc2NS1(=O)=O | 0.965 (inactive) | 0.994 (inactive) | 0.991 (inactive) | 0.998 (inactive) | 1.03 (inactive) | 1.05 (inactive) | 1.13 (inactive) | 0.86 (inactive) | 0.932 (inactive) | 0.962 (inactive) | 1.02 (inactive) | 0.996 (inactive) | 1.01 (inactive) | 1.09 (inactive) | 1.02 (inactive) | 1.09 (inactive) | 0.977 (inactive) | 1.04 (inactive) | 1.02 (inactive) | 0.96 (inactive) |
| CO/N=C(/C(=O)OC)c1ccccc1CO/N=C(\C)c1cccc(C(F)(F)F)c1 | 0.966 (inactive) | 0.929 (inactive) | 0.961 (inactive) | 1.07 (inactive) | 0.928 (inactive) | 0.876 (inactive) | 0.97 (inactive) | – | 0.822 (inactive) | 0.809 (inactive) | 1.05 (inactive) | 0.968 (inactive) | 0.784 (inactive) | 0.975 (inactive) | 0.943 (inactive) | 1.05 (inactive) | 0.99 (inactive) | 1 (inactive) | 1.26 | 0.9 (inactive) |
| N#C/N=C1\SCCN1Cc1ccc(Cl)nc1 | 0.998 (inactive) | 1 (inactive) | 1 (inactive) | 0.984 (inactive) | 1.1 (inactive) | 1.11 (inactive) | 1.06 (inactive) | 1.02 (inactive) | 1.04 (inactive) | 1.05 (inactive) | 0.846 (inactive) | 1.07 (inactive) | 1.09 (inactive) | 1.1 (inactive) | 1.04 (inactive) | 1.21 (inactive) | 1.03 (inactive) | 1.07 (inactive) | 1.02 (inactive) | 1.05 (inactive) |
| CC(C)N(C)S(=O)(=O)NC(=O)c1cc(-n2c(=O)cc(C(F)(F)F)n(C)c2=O)c(F)cc1Cl | 0.995 (inactive) | 1.02 (inactive) | 1.01 (inactive) | 1.03 (inactive) | 1.1 (inactive) | 1.01 (inactive) | 1.07 (inactive) | 0.909 (inactive) | 1.13 (inactive) | 1.03 (inactive) | 1.06 (inactive) | 1.08 (inactive) | 1.14 (inactive) | 1 (inactive) | 0.978 (inactive) | 1.04 (inactive) | 1 (inactive) | 0.98 (inactive) | 1.02 (inactive) | 0.99 (inactive) |
| CS(=O)(=O)NC(=O)c1cc(Oc2ccc(C(F)(F)F)cc2Cl)ccc1[N+](=O)[O-] | 1.02 (inactive) | 1.02 (inactive) | 1.03 (inactive) | 1.02 (inactive) | 0.905 (inactive) | 1.07 (inactive) | 1.05 (inactive) | 1.09 (inactive) | 1.02 (inactive) | 1.03 (inactive) | 1.04 (inactive) | 1.05 (inactive) | 1.07 (inactive) | 1.06 (inactive) | 1.02 (inactive) | 1.04 (inactive) | 1.03 (inactive) | 1.02 (inactive) | 0.957 (inactive) | 1.03 (inactive) |
| CC(C)N1C(=O)N(c2ccccc2)CS/C1=N\C(C)(C)C | 1.04 (inactive) | 1.1 (inactive) | 1.01 (inactive) | 1.07 (inactive) | 0.994 (inactive) | 0.59 (active) | 0.868 (inactive) | – | 1.02 (inactive) | 1.02 (inactive) | 1.09 (inactive) | 1.08 (inactive) | 1.03 (inactive) | 0.891 (inactive) | 0.947 (inactive) | 1.06 (inactive) | 1.07 (inactive) | 0.906 (inactive) | 0.973 (inactive) | 1 (inactive) |
| COCC(=O)N(c1c(C)cccc1C)C(C)C(=O)OC (configuration not stated) | 1.03 (inactive) | 1.04 (inactive) | 1.04 (inactive) | 1.01 (inactive) | 0.944 (inactive) | 0.862 (inactive) | 0.994 (inactive) | 1.06 (inactive) | 1.05 (inactive) | 1.03 (inactive) | 1.08 (inactive) | 0.993 (inactive) | 1.09 (inactive) | 0.939 (inactive) | 0.99 (inactive) | 1.03 (inactive) | 1.02 (inactive) | 0.986 (inactive) | 1.01 (inactive) | 1.03 (inactive) |
